# According to PubChem BioAssay:
# Activity calls are given as the source filed them.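 Rule for the calls: active = growth inhibition above 50% at the single 2 µM test dose, taken to imply half-maximal potency below 2 µM; inactive = the rest.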
# Experiment: antimalarial activity against Dd2 strain (AID 2302);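 note: 0% = DMSO untreated growth and 100% = chloroquine plus artemisinin killed control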
# Conditions: P. falciparum Dd2 in RBCs, LDH growth readout, 72 h; at 2 µM; stronger effect = higher value
row,SMILES,growth inhibition
1,CC(C)c1ccc(C(NC(=O)C2CCCCC2)c2ccc3cccnc3c2O)cc1 (centres undefined),70% (active)
2,O=C(/C=C/c1ccc(Cl)c(Cl)c1)NCCCCCCN1CCN(C(=O)Nc2ccc(OC(F)F)cc2)CC1,15% (inactive)
3,COc1cc2ncnc(Nc3ccc(Br)c(Cl)c3)c2cc1OC,15% (inactive)
4,COc1cccc(C=CC(=O)N(CCN)Cc2ccccc2)c1,-4% (inactive)
5,c1cc(COc2ccc(C3=NCCN3)cc2)nc(COc2ccc(C3=NCCN3)cc2)c1,98% (active)
6,O=C(Nc1cc(C(F)(F)F)cc(C(F)(F)F)c1)Nc1ccc(Cl)c(Cl)c1,100% (active)
7,Cc1cccc2[nH]c(-c3cccc(-c4cccc(NC(=O)Cc5cnc[nH]5)c4)c3)nc12,100% (active)
8,Cc1cc(N2CCCC2)nc(Nc2ccc(NC(=O)C3CCCC3)cc2)n1,81% (active)
9,CCNC(=O)c1ccc2c(c1)c(C)c(C)n2Cc1ccc(F)cc1,91% (active)
10,O=C(c1cc(-c2ccccc2O)on1)N1CCN(C(c2ccccc2)c2ccccc2)CC1,88% (active)
11,CCOC(=O)NCC(=O)Nc1cccc(-c2cccc(-c3nc4ccc(C(F)(F)F)cc4[nH]3)c2)c1,34% (inactive)
12,CN1CCCC(CN2CCN(Cc3ccc(-c4ccc(-c5nc6ccccc6[nH]5)s4)cc3)CC2)C1 (centres undefined),100% (active)
13,Cc1cccc2[nH]c(-c3ccc(-c4cccc(CN5CCC(C(N)=O)CC5)c4)cc3)nc12,16% (inactive)
14,Cc1c(F)cc(C(=O)NC2CC2)cc1-c1ccc2c(cnn2S(=O)(=O)c2cccs2)c1,68% (active)
15,CC(C)Nc1cc(C(=O)N[C@@H](Cc2ccccc2)[C@H](O)CNC2CCOCC2)c(F)c(N2CCCCS2(=O)=O)c1,98% (active)
16,Cc1cnc(NCC2CCCCC2)nc1NCC(=O)Nc1ccccc1,51% (active)
17,FC(F)(F)c1cccc(NC(=S)NN=Cc2ccccn2)c1,99% (active)
18,OC1(c2ccc(Br)cc2)CCN(C2CCN(Cc3ccccc3)CC2)CC1,18% (inactive)
19,CCOc1ccc2nc(C)cc(NN=Cc3ccncc3)c2c1,78% (active)
20,COc1ccc2nccc([C@@H](O)CN3CCC(NCc4cc5ccccc5o4)CC3)c2c1,72% (active)

row,SMILES,growth inhibition
1,COc1ccc(C(=O)Nc2ccc3oc(-c4ccc(C(F)(F)F)cc4)cc3c2)cc1CCCN(C)C,27% (inactive)
2,CCc1cn(C)c2c(N3CCCC3=O)cc(C(=O)N[C@@H](Cc3ccccc3)[C@H](O)CNC(C)(C)c3cccc(OC)c3)cc12,99% (active)
3,O=C(Nc1cccc(-c2ccc(CN3CCCC3)cc2)c1)c1ccc(F)cc1,9% (inactive)
4,CCC(CC)OC(=O)C(C)c1cccc(C(=O)c2ccccc2)c1 (centres undefined),0% (inactive)
5,N#Cc1ccc2c(c1)CCN(CCC1CCC(NC(=O)/C=C/c3cnc4ccccc4c3)CC1)CC2 (centres undefined),21% (inactive)
6,CN1CCC(N2CCN(Cc3ccc(-c4cccc(-c5nc6ccc(F)cc6[nH]5)c4)cc3)CC2)CC1,99% (active)
7,CC(C)(C)c1ccc2nc(-c3ccc(C(=O)NCc4cccc(C(F)(F)F)c4)cc3)[nH]c2c1,26% (inactive)
8,CCN1CCN(c2cc(C)c3cc(NC(=O)c4cccc([N+](=O)[O-])c4)ccc3n2)CC1,73% (active)
9,N=C(N)c1cc(Cl)cc(NC(=O)Nc2cc(Cl)cc(C(=N)N)c2)c1,92% (active)
10,N#Cc1ccc2c(c1)CCN(CCC1CCC(NC(=O)Nc3ccncc3)CC1)C2 (centres undefined),3% (inactive)
11,CCc1ccc(NC(=O)C=NN=C(N)N)cc1,3% (inactive)
12,Cc1ccn2c(N(Cc3ccccc3)C(=O)c3ccc(Cl)c(Cl)c3)c(-c3ccccc3)nc2c1,-5% (inactive)
13,O=C(c1cccc(COc2ccc3c(c2)CCN(C2CCCC2)CC3)c1)N1CCN(c2ccncc2)CC1,35% (inactive)
14,CCCCCCCN1CC[C@H](CC(=O)Nc2ccnc3ccc(OC)cc23)[C@@H](CC)C1,75% (active)
15,CCCCCCN1CCC(NCc2ccc(OCCN3CCCC3)cc2)CC1,93% (active)
16,COc1cccc2cc(C(=O)N[C@@H](CC(C)C)C(=O)N[C@H](/C=N/NC(=O)OC(C)(C)C)CC(C)C)oc12,57% (active)
17,OC(CNCc1cccc(Oc2ccc(Cl)cc2)c1)c1cccc(C(F)(F)F)c1 (centres undefined),78% (active)
18,COc1ccc(-c2ccc(NC(=O)c3cccc(C#N)c3)cc2)cc1CN1CCNCC1,47% (inactive)
19,COC(=O)CNC(c1ccccc1)c1cc(Br)ccc1NC(=O)c1ccccc1Br (centres undefined),77% (active)
